Assay outcomes deposited in PubChem BioAssay by several laboratories.
FBA Mtb inh = Mtb FBA enzyme inhibitors, primary screen, biochemical, fluorescence, strain H37Rv; Fructose-bisphosphate aldolase (Mycobacterium tuberculosis (strain ATCC 25618 / H37Rv)), …; purified M. tuberculosis FBA, fluorescence read-out; inhibition, % at 1 µM; actives 2.3% (n = 360,000);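 also: 0% = vehicle and 100% = reference inhibitor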
TcdB GH inh = TcdB glycohydrolase inhibitors, primary screen, biochemical, single point, plate reader | inhibition, % at 9.99 µM | TcdB glycohydrolase enzymatic assay | actives 0.24% (n = 350,000) | Toxin B (Clostridioides difficile), P18177 | AID 652162, 2013; in the data active = inhibition above about 10%
Y pestis TopoI = Yersinia pestis topoisomerase I inhibitors, primary screen, biochemical, cleavage product accumulation, plate reader, single point | DNA topoisomerase I (Yersinia pestis CO92) | Y. pestis Topo-I cleavage product accumulation | activity, % at 10 µM | actives 0.064% (n = 360,000) | AID 504884, 2011; in the data active = activity above about 50%, passing the limit was not always enough
GDH-TPI counter-1 = GDH-TPI coupling enzyme inhibitors, primary screen, artefact control for M. tuberculosis FBA inhibitor project, biochemical, absorbance, full deck | GDH-TPI coupled enzyme counterscreen, NADH absorbance | inhibition, % at 4.8 µM | actives 1.2% (n = 360,000); in the data active = inhibition above about 30%;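 also: 0% = DMSO wells and 100% = wells lacking the enzyme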
PrPC surface inh = inhibitors of human cell surface prion protein PrPC, primary screen, cell-based, TR-FRET; inhibition, % at 13.8 µM; TR-FRET read-out; Major prion protein (Homo sapiens), P04156; actives 0.43% (n = 370,000); in the data active = inhibition above about 24%; also: 0% = median of the test wells and 100% = reference compound wells
Mtb FBA confirm = M. tuberculosis aldolase blockers, biochemical, fluorescence, strain H37Rv, confirmation. AID 651616, 2012. shares compounds with FBA Mtb inh. purified M. tuberculosis FBA, fluorescence read-out. actives 78% (n = 5,600). inhibition, % at 1 µM;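 also: 0% = vehicle wells and 100% = reference inhibitor wells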
GDH-TPI counter-2 = GDH-TPI coupling enzyme inhibitors, artefact control for M. tuberculosis FBA inhibitor project, biochemical, fluorescence, high throughput. inhibition, % at 1 µM. actives 81% (n = 5,600). AID 652141, 2013. GDH-TPI coupled enzyme counterscreen. shares compounds with FBA Mtb inh; in the data active = inhibition above about 10%
* hit, by the source's call. A selection: hits, their analogues and other compounds. The true share with any hit is near 3.2%. Rule as the data show it, unless noted: active = inhibition above about 27%; inactive = the rest.

How did C=CCOc1c(Br)cc(CNc2ccc3[nH]c(=O)[nH]c3c2)cc1OCC do in these assays?
FBA Mtb inh: -1.3; TcdB GH inh: 1.1; Y pestis TopoI: -12.6; GDH-TPI counter-1: 14.2; PrPC surface inh: 2.0

How did COc1ccc(NC(=O)N(C)C[C@H]2Oc3ccc(NS(=O)(=O)c4ccc(OC)cc4)cc3C(=O)N([C@H](C)CO)C[C@H]2C)cc1 do in these assays?
TcdB GH inh: 0.4

How did OCCN(CCO)c1ccc2ccccc2c1 do in these assays?
FBA Mtb inh: 109.4*; TcdB GH inh: 3.1; Y pestis TopoI: 1.4; GDH-TPI counter-1: 2.2; PrPC surface inh: 5.4; Mtb FBA confirm: 33.2*; GDH-TPI counter-2: 27.4*

How did CCOC(=O)Cc1c(C)nc(N)[nH]c1=O do in these assays?
FBA Mtb inh: 0.2; TcdB GH inh: 1.9; Y pestis TopoI: 9.6; GDH-TPI counter-1: 1.2; PrPC surface inh: 5.7

What do the screens show for `O=C(NNC(=O)c1cc(Cl)ccc1O)c1ccc(NS(=O)(=O)c2cccs2)cc1`?
FBA Mtb inh: 28.6*; TcdB GH inh: 0.3; Y pestis TopoI: -9.1; GDH-TPI counter-1: 13.3; PrPC surface inh: -4.5; Mtb FBA confirm: active; GDH-TPI counter-2: active

What do the screens show for `c1csc(Cn2c(-c3cccs3)nc3ccccc32)c1`?
FBA Mtb inh: 63.2*; Y pestis TopoI: 9.4; GDH-TPI counter-1: 34.1*; PrPC surface inh: 3.7; Mtb FBA confirm: 25.5; GDH-TPI counter-2: 27.7*

What do the screens show for `CCC(=O)Nc1cccc(-c2nc3ccc(C)cc3o2)c1`?
FBA Mtb inh: 31.7*; TcdB GH inh: -4.8; Y pestis TopoI: 5.4; GDH-TPI counter-1: 4.3; PrPC surface inh: 11.5; Mtb FBA confirm: 114.8*; GDH-TPI counter-2: 99.0*

How did Cc1c(N2C(=O)CS/C2=N\N=C\c2ccc(Cl)cc2)c(=O)n(-c2ccccc2)n1C do in these assays?
FBA Mtb inh: 0.9; Y pestis TopoI: 5.9; GDH-TPI counter-1: 10.4; PrPC surface inh: -3.8

Results for CC1=CC=CC2=NC(=O)CC(C)(C(=O)O)N12 (stereo unspecified) ?
FBA Mtb inh: 102.7*; TcdB GH inh: 1.6; Y pestis TopoI: 5.2; GDH-TPI counter-1: 0.6; PrPC surface inh: 5.7; Mtb FBA confirm: 21.4; GDH-TPI counter-2: 13.6*

Results for O=C(COc1ccc2c(c1)oc(=O)c1ccccc12)NCC1CCC(C(=O)O)CC1 (stereo unspecified) ?
FBA Mtb inh: 33.9*; TcdB GH inh: 0.5; Y pestis TopoI: 1.3; GDH-TPI counter-1: 18.6; PrPC surface inh: -3.6; Mtb FBA confirm: 89.9*; GDH-TPI counter-2: 53.9*

Results for CCn1c(=O)c2cc(C(=O)N(C)c3ccccc3F)sc2c2ccccc21 ?
FBA Mtb inh: 1.8; TcdB GH inh: 0.5; Y pestis TopoI: 30.1; GDH-TPI counter-1: 13.8; PrPC surface inh: 4.6

What do the screens show for `CC1=C(C#N)C(/C=N/OCc2ccc(Cl)cc2)CC(=O)N1` (stereo unspecified)?
FBA Mtb inh: 35.2*; TcdB GH inh: -0.5; Y pestis TopoI: 9.9; GDH-TPI counter-1: 5.7; PrPC surface inh: -2.0; Mtb FBA confirm: 22.3; GDH-TPI counter-2: 17.3*

What do the screens show for `Cc1cccc(NC(=O)Cn2c(/C=C/c3ccccc3)nc3ccccc32)c1`?
FBA Mtb inh: 32.1*; TcdB GH inh: -0.4; Y pestis TopoI: 10.1; GDH-TPI counter-1: 7.6; PrPC surface inh: 6.1; Mtb FBA confirm: 42.2*; GDH-TPI counter-2: 34.2*

How did C/C(CC(=O)Nc1ccc([N+](=O)[O-])cc1)=N/NC(=O)C1C2CCCCC21 (stereo unspecified) do in these assays?
FBA Mtb inh: -0.7; TcdB GH inh: -0.1; Y pestis TopoI: 2.3; GDH-TPI counter-1: 12.5; PrPC surface inh: -12.7

How did c1ccc2c(-c3nc4ccccc4[nH]3)cccc2c1 do in these assays?
FBA Mtb inh: 107.3*; TcdB GH inh: -0.2; Y pestis TopoI: 4.4; GDH-TPI counter-1: 0.4; PrPC surface inh: 10.7; Mtb FBA confirm: 79.7*; GDH-TPI counter-2: 42.2*

How did O=C(C[C@@H]1CC[C@H]2[C@@H](COC[C@H](O)CN2C(=O)c2ccccc2F)O1)NCc1ccc(Cl)c(Cl)c1 do in these assays?
TcdB GH inh: -0.6

Results for Nc1nccnc1C(=O)OCc1nc2sc3c(c2c(=O)[nH]1)CCCC3 ?
FBA Mtb inh: 40.3*; TcdB GH inh: 0.7; Y pestis TopoI: 12.7; GDH-TPI counter-1: 9.1; PrPC surface inh: -7.9; Mtb FBA confirm: active; GDH-TPI counter-2: active

Results for COc1ccc(CCn2c(N)c(C(=O)NCc3ccco3)c3nc4ccccc4nc32)cc1OC ?
FBA Mtb inh: 10.9; Y pestis TopoI: 27.2; GDH-TPI counter-1: 15.8; PrPC surface inh: -11.0

Results for C[C@H](NC(=O)[C@H]1[C@H](CO)[C@H]2Cn3c(cccc3=O)[C@H]2N1CC1CC1)c1ccccc1 ?
TcdB GH inh: 0.6

Results for COC(=O)c1ccccc1NCCO ?
FBA Mtb inh: 109.3*; TcdB GH inh: -0.3; Y pestis TopoI: 7.4; GDH-TPI counter-1: 9.5; PrPC surface inh: -0.5; Mtb FBA confirm: 66.5*; GDH-TPI counter-2: 55.3*

Results for CN(C)C(=O)Oc1ccc(-c2cn3cc(C(F)(F)F)ccc3n2)cc1 ?
FBA Mtb inh: 34.2*; TcdB GH inh: 1.6; Y pestis TopoI: 7.6; GDH-TPI counter-1: 5.8; PrPC surface inh: 3.8; Mtb FBA confirm: 70.0*; GDH-TPI counter-2: 58.5*

How did CCCNC(=O)N(C)C[C@H]1Oc2cc(C3=CCCCC3)ccc2S(=O)(=O)N([C@H](C)CO)C[C@@H]1C do in these assays?
TcdB GH inh: -0.8

How did COc1ccc(C2NN=C(c3ccc(C)cc3)S2)cc1OC (stereo unspecified) do in these assays?
FBA Mtb inh: 38.4*; TcdB GH inh: -0.5; Y pestis TopoI: 10.0; GDH-TPI counter-1: 8.0; PrPC surface inh: -4.4; Mtb FBA confirm: active; GDH-TPI counter-2: active
